Reference: PubChem BioAssay (EPA / NIEHS)
Inconclusive results are not listed. Active and inactive are the calls of the source. How the source made its calls, unless noted: active means hit-call score of the fitted dose curve at least 0.9, where 1 is the maximum; inactive means score below 0.9.

Legend:
[1] = biological target: Estrogen-related receptor gamma (Homo sapiens) (UniProt P62508); test: ATG_ERRg_TRANS: Attagene TRANS-FACTORIAL HepG2 Assay for human Estrogen-Related Receptor gamma (ERRg) (AID 2282977; active means hit-call score of the fitted dose curve at least 0.9, where 1 is the maximum;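 further: hits increase reporter signal over DMSO so potencies reflect activators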); conditions: HepG2 Attagene TRANS reporter, ERRg transactivation
Procedure, shortened: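 Exogenous NR-Gal4 chimera activity measured as reporter transcript induction after 24 h in transiently transfected HepG2 cells. RNA reverse-transcribed, PCR-amplified, 6-FAM-labelled and resolved by capillary electrophoresis; increase over DMSO baseline.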

[2] = biological target: Bile acid receptor (Homo sapiens) (UniProt Q96RI1); test: ATG_FXR_TRANS: Attagene TRANS-FACTORIAL HepG2 Assay for Farnesoid X Receptor (FXR) (AID 2282979; active means hit-call score of the fitted dose curve at least 0.9, where 1 is the maximum;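 further: hits raise reporter mRNA above DMSO so AC50 marks FXR activation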); conditions: HepG2 Attagene TRANS FXR-GAL4 reporter transcription
Procedure, shortened: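 Read-out: fluorescent reporter transcripts quantified by capillary electrophoresis after RT-PCR of total RNA. Source cells were HepG2 transiently carrying chimeric NR-GAL4 plus GAL4-UAS reporter units, dosed 24 h. Activity fitted upward relative to DMSO baseline.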

[3] = biological target: Oxysterols receptor LXR-alpha (Homo sapiens) (UniProt Q13133); test: ATG_LXRa_TRANS: Attagene TRANS-FACTORIAL HepG2 Assay for human Liver X Receptor alpha (LXRa) (AID 2282980; active means hit-call score of the fitted dose curve at least 0.9, where 1 is the maximum); conditions: HepG2 Attagene TRANS reporter, LXRa transactivation
Procedure, shortened: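 Read-out: reporter transcript levels by RT-PCR plus capillary electrophoresis, fluorescence intensity. Transiently transfected HepG2, exogenous NR-GAL4 chimera, GAL4-UAS reporters; 24 h compound exposure. Activity = increase over DMSO negative control.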

[4] = biological target: Hepatocyte nuclear factor 4-alpha (Homo sapiens) (UniProt P41235); test: ATG_HNF4a_TRANS: Attagene TRANS-FACTORIAL HepG2 Assay for human Hepatocyte Nuclear Factor 4 alpha (HNF4a) (AID 2282982; active means hit-call score of the fitted dose curve at least 0.9, where 1 is the maximum); conditions: HepG2 HNF4a transactivation reporter, mRNA readout
Procedure, shortened: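 In this trans-factorial format, a chimeric HNF4a-GAL4 fusion drives a GAL4-UAS reporter in transfected HepG2 liver cells. After 24 h treatment, reporter mRNA induction is measured by RT-PCR with capillary electrophoresis, relative to DMSO.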

[5] = ATG_M_06_TRANS: Attagene TRANS-FACTORIAL HepG2 Assay for M06 Transcription Factor (Internal Marker) (AID 2282983; active means hit-call score of the fitted dose curve at least 0.9, where 1 is the maximum); conditions: HepG2 Attagene TRANS M06 internal marker reporter
Procedure, shortened: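 Read-out: fluorescent reporter cDNA fragments resolved by capillary electrophoresis after RT-PCR and HpaI cut. Source cells were HepG2 carrying transfected multi-reporter GAL4 constructs, dosed 24 h. Increase over DMSO control analysed.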

[6] = biological target: Nuclear receptor subfamily 4 group A member 2 (Homo sapiens) (UniProt P43354); test: ATG_NURR1_TRANS: Attagene TRANS-FACTORIAL HepG2 Assay for human Nuclear Receptor Related Protein 1 (NURR1) (AID 2282985; active means hit-call score of the fitted dose curve at least 0.9, where 1 is the maximum); conditions: HepG2 Attagene TRANS reporter, mRNA readout
Procedure, shortened: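 Chimeric NR-Gal4 fusion activity measured in HepG2 after 24 h treatment. Reporter transcripts detected by RT-PCR and capillary electrophoresis fluorescence; positive-direction curve fitting against DMSO.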

[7] = biological target: Transcriptional activator Myb (Homo sapiens) (UniProt P10242); test: ATG_Myb_CIS: Attagene CIS-FACTORIAL HepG2 Assay for human Myeloblastosis (Myb) Proto-Oncogene Transcription Factor (AID 2282986); conditions: HepG2 Attagene CIS-FACTORIAL Myb reporter transcription; actives raise or lower the signal
Procedure, shortened: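 In this HepG2 transient-transfection format, cis-regulated reporter mRNA is quantified 24 h post-dosing by RT-PCR with capillary electrophoresis, fitted bidirectionally to DMSO baseline.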

[8] = biological target: Nuclear respiratory factor 1 (Homo sapiens) (UniProt Q16656); test: ATG_NRF1_CIS: Attagene CIS-FACTORIAL HepG2 Assay for human Nuclear Respiratory Factor 1 (NRF1) Orphan Gene (AID 2282987); conditions: HepG2 NRF1 cis-element reporter, Attagene multiplex; actives raise or lower the signal
Procedure, shortened: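 Using DMSO as baseline, gain- or loss-of-signal was fitted for reporter mRNA levels in HepG2 cells transiently transfected with cis-regulated reporter units. Samples were taken 24 h after dosing and read by RT-PCR with capillary electrophoresis.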

[9] = biological target: Myc proto-oncogene protein (Homo sapiens) (UniProt P01106); test: ATG_Myc_CIS: Attagene CIS-FACTORIAL HepG2 Assay for human Myelocytomatosis (Myc) Proto-Oncogene Transcription Factor (AID 2282990); conditions: HepG2, Attagene cis-reporter transcription factor activity; actives raise or lower the signal
Procedure, shortened: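 Multiplexed cis-reporter transcription in HepG2 cells after 24 h chemical treatment. Reporter mRNA measured by RT-PCR and capillary electrophoresis fluorescence; activity fitted bidirectionally against DMSO control.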

[10] = ATG_NF_kB_CIS: Attagene CIS-FACTORIAL HepG2 Assay for human Nuclear Factor Kappa B (NF-kB) (AID 2282991); conditions: HepG2 Attagene cis-factorial NF-kB reporter mRNA; actives raise or lower the signal
Procedure, shortened: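 Endpoint from a 52-component multiplexed HepG2 reporter panel: cis-regulated transcription units transiently transfected, 24 h dosing, reporter mRNA quantified by RT-PCR and capillary electrophoresis, scored as increase or decrease against DMSO.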

[11] = ATG_NRF2_ARE_CIS: Attagene CIS-FACTORIAL HepG2 Assay for human Nuclear Factor Erythroid 2 Related Factor 2 (NFR2) response to Antioxidant Response Elements (ARE) (AID 2282992); conditions: HepG2 Attagene ARE/NRF2 reporter, transcription factor activity; actives raise or lower the signal
Procedure, shortened: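 Readout: reporter mRNA quantified by RT-PCR plus FAM-labelled primer extension, HpaI digestion and capillary electrophoresis, 24 h after dosing transfected HepG2 cells. Gain or loss of signal is fitted bidirectionally against DMSO baseline.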

[12] = ATG_Oct_MLP_CIS: Attagene CIS-FACTORIAL HepG2 Assay for human Octamer-Binding Transcription Factor (Oct) (AID 2282993); conditions: HepG2 Attagene cis-factorial Oct reporter, mRNA; actives raise or lower the signal
Procedure, shortened: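 Transfected HepG2 cells, 24 h treatment. Reporter mRNA quantified by RT-PCR–capillary electrophoresis; bidirectional fitting against DMSO.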

[13] = biological target: Glucocorticoid receptor (Homo sapiens) (UniProt P04150); test: ATG_GR_TRANS: Attagene TRANS-FACTORIAL HepG2 Assay for human Glucocorticoid Receptor (GR) (AID 2282978; active means hit-call score of the fitted dose curve at least 0.9, where 1 is the maximum;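 further: activators score as hits since higher reporter transcript over DMSO is fitted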); conditions: HepG2 Attagene TRANS GR reporter, mRNA transcription
Procedure, shortened: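 Exogenous NR-GAL4 fusion activity was assessed through induced GAL4-UAS reporter transcripts in transfected human HepG2 cells, quantified after 24 h by RT-PCR and fluorescent capillary electrophoresis with DMSO as baseline.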

[14] = ATG_M_32_TRANS: Attagene TRANS-FACTORIAL HepG2 Assay for M32 Transcription Factor (Internal Marker) (AID 2282984; active means hit-call score of the fitted dose curve at least 0.9, where 1 is the maximum;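 further: transcript level of a background control reporter unit measured by RT-PCR and capillary electrophoresis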); conditions: HepG2 Attagene TRANS M32 internal marker reporter
Procedure, shortened: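 After 24 h dosing of transfected HepG2 cells, total RNA was reverse-transcribed, reporter sequences PCR-amplified, 6-FAM labelled by primer extension and HpaI-digested before capillary electrophoresis. Signal increase over DMSO was fitted.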

[15] = ATG_NFI_CIS: Attagene CIS-FACTORIAL HepG2 Assay for human Nuclear Factor I (NFI) (AID 2282989); conditions: HepG2 cis-regulatory reporter, NFI response element transcription; actives raise or lower the signal
Procedure, shortened: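 Reporter transcription driven by endogenous transcription factors in HepG2 cells; 24 h treatment. Quantitation by labelled RT-PCR fragments on capillary electrophoresis, gain- or loss-of-signal relative to DMSO.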

[16] = biological target: Cellular tumor antigen p53 (Homo sapiens) (UniProt P04637); test: ATG_p53_CIS: Attagene CIS-FACTORIAL HepG2 Assay for human p53 Transcription Factor (AID 2282994); conditions: HepG2 p53 cis-element reporter, Attagene mRNA; actives raise or lower the signal
Procedure, shortened: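 Read-out: reporter mRNA by RT-PCR plus capillary electrophoresis with fluorescence detection. Human HepG2 liver cells carried transfected multi-reporter cis-element constructs, dosed 24 h. Gain or loss of signal fitted bidirectionally against DMSO control.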

[17] = BSK_3C_TissueFactor: BioMAP Diversity Plus: 3C Assay for Tissue Factor Biomarker Activity (AID 2282997); conditions: BioMAP 3C HUVEC, tissue factor biomarker readout; actives raise or lower the signal
Procedure, shortened: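 HUVEC, 3C system, 24 h post-dose; Tissue Factor by ELISA; bidirectional fit vs DMSO baseline.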

[18] = BSK_3C_uPAR: BioMAP Diversity Plus: 3C Assay for Urokinase-type plasminogen activator receptor (uPAR) Biomarker Activity (AID 2282998); conditions: BioMAP 3C HUVEC, uPAR biomarker ELISA; actives raise or lower the signal
Procedure, shortened: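 Readout: ELISA for surface uPAR. System: human umbilical vein endothelial primary cells, 24 h after chemical exposure. Analysis: bidirectional fit, DMSO baseline.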

[19] = BSK_3C_VCAM1: BioMAP Diversity Plus: 3C Assay for Vascular cell adhesion molecule 1 (VCAM1) Biomarker Activity (AID 2282999); conditions: BioMAP 3C HUVEC, VCAM1 ELISA, cytokine-stimulated; actives raise or lower the signal
Procedure, shortened: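 Vascular primary endothelium (human umbilical vein) was exposed to chemicals and assayed 24 h later. VCAM-1 levels came from ELISA, with DMSO serving as baseline for bidirectional fitting.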

[20] = biological target: Oxysterols receptor LXR-beta (Homo sapiens) (UniProt P55055); test: ATG_LXRb_TRANS: Attagene TRANS-FACTORIAL HepG2 Assay for human Liver X Receptor beta (LXRb) (AID 2282981; active means hit-call score of the fitted dose curve at least 0.9, where 1 is the maximum); conditions: HepG2 Attagene TRANS GAL4-LXRb reporter, mRNA
Procedure, shortened: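 Measures induction of a Gal4-driven reporter transcript in HepG2 cells expressing an exogenous LXRb-Gal4 fusion. Cells are exposed to compound for 24 h before RNA isolation and RT-PCR with capillary electrophoresis detection.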

Measured: AC50

Nuclear respiratory factor 1 (Homo sapiens), sequence (Q16656 whole entry, looked up): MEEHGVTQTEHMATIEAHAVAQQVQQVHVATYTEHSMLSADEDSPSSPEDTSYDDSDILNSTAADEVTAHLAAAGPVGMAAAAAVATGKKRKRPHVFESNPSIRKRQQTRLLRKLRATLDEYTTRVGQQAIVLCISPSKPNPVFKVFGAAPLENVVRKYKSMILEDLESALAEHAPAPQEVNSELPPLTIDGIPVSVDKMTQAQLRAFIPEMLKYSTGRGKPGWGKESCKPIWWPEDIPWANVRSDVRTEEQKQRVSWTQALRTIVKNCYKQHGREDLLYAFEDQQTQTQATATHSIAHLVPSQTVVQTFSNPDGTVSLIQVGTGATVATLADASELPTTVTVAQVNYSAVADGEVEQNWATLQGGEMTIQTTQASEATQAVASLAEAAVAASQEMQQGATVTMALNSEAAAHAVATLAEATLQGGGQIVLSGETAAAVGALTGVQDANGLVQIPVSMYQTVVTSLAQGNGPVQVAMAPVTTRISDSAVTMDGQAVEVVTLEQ
Glucocorticoid receptor (Homo sapiens), sequence (P04150 whole entry, looked up, the tested form may be a part): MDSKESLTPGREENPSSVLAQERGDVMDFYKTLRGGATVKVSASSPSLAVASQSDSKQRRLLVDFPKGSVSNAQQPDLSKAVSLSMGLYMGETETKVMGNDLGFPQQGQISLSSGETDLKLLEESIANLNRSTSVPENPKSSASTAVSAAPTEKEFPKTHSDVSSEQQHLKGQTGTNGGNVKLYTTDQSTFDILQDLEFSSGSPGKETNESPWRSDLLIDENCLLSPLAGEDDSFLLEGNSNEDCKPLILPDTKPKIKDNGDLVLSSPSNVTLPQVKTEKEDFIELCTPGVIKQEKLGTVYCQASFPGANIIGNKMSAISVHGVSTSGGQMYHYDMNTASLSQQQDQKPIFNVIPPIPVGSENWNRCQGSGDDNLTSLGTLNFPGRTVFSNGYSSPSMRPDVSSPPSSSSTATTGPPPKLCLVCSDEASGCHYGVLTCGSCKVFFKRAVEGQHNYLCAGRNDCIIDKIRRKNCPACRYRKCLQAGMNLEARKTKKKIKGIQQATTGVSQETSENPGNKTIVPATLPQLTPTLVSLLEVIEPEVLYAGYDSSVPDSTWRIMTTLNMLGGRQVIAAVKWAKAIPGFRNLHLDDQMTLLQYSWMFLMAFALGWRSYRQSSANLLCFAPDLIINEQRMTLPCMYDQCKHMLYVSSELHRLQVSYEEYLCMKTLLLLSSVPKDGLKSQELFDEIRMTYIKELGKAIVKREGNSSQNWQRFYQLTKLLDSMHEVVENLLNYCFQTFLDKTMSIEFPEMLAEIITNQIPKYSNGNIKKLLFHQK
Oxysterols receptor LXR-beta (Homo sapiens), sequence (P55055 whole entry, looked up, the tested form may be a part): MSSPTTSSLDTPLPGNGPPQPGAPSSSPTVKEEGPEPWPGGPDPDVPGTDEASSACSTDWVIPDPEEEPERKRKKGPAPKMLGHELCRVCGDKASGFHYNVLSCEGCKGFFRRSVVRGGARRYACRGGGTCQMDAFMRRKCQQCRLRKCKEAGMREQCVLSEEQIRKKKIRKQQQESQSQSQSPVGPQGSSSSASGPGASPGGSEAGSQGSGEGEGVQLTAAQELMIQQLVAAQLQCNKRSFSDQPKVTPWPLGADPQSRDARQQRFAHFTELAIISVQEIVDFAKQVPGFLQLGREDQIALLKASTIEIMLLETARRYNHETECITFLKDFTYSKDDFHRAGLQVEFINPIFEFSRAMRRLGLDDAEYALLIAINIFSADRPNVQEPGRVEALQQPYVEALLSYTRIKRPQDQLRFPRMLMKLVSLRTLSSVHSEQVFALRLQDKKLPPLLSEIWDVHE
Nuclear receptor subfamily 4 group A member 2 (Homo sapiens), sequence (P43354 whole entry, looked up, the tested form may be a part): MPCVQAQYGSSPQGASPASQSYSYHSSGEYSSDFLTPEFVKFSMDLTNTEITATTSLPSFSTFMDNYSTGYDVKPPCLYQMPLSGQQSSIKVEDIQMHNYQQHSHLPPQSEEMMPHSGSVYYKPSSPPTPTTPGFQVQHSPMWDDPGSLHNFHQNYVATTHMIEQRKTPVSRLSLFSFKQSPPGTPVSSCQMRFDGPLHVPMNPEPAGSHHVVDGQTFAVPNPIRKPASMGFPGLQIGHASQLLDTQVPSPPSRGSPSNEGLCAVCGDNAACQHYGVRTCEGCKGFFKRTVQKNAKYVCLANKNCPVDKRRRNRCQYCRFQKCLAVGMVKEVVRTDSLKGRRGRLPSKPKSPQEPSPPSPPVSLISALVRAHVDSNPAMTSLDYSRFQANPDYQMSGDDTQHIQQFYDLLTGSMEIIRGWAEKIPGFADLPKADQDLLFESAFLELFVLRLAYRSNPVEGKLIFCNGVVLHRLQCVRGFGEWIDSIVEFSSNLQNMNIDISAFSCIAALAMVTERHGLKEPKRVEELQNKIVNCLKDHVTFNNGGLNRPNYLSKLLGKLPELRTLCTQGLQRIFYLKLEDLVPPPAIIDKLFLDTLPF
Myc proto-oncogene protein (Homo sapiens), sequence (P01106 whole entry, looked up): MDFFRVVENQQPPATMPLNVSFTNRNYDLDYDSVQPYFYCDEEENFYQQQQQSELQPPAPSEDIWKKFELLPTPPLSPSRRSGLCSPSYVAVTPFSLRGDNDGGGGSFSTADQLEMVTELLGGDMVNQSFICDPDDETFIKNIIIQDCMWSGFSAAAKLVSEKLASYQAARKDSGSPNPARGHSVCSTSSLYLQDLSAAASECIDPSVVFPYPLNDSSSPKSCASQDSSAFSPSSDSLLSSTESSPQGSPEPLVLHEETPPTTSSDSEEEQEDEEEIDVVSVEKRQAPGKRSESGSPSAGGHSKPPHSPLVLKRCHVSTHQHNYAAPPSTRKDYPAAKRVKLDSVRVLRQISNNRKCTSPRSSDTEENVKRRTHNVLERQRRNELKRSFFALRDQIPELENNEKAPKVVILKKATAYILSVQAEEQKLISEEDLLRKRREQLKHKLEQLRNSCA
Bile acid receptor (Homo sapiens), sequence (Q96RI1 whole entry, looked up, the tested form may be a part): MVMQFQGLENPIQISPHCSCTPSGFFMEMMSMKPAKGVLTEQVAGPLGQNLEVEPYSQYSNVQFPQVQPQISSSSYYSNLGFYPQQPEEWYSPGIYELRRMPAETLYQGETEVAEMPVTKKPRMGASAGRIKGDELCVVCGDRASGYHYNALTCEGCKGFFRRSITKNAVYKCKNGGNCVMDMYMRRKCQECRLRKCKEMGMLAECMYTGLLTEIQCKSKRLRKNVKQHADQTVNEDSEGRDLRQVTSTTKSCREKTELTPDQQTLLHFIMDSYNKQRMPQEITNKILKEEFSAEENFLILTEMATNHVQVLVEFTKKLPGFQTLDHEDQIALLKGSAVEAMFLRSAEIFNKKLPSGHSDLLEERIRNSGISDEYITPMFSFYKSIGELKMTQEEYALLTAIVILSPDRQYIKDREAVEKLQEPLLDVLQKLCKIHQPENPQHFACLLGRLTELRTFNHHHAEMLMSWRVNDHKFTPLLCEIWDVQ
Estrogen-related receptor gamma (Homo sapiens), sequence (P62508 whole entry, looked up, the tested form may be a part): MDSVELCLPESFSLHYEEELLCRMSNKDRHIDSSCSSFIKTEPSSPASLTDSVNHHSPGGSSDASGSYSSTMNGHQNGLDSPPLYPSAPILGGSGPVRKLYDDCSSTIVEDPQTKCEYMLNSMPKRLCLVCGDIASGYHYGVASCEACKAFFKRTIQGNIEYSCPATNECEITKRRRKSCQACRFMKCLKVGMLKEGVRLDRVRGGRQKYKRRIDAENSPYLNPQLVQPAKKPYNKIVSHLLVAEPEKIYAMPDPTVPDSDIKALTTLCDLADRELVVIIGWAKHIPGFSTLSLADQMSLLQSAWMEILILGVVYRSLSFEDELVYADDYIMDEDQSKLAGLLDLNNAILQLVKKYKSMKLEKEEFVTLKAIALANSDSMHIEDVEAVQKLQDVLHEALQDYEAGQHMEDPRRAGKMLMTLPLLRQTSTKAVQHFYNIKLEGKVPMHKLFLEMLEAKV
Transcriptional activator Myb (Homo sapiens), sequence (P10242 whole entry, looked up): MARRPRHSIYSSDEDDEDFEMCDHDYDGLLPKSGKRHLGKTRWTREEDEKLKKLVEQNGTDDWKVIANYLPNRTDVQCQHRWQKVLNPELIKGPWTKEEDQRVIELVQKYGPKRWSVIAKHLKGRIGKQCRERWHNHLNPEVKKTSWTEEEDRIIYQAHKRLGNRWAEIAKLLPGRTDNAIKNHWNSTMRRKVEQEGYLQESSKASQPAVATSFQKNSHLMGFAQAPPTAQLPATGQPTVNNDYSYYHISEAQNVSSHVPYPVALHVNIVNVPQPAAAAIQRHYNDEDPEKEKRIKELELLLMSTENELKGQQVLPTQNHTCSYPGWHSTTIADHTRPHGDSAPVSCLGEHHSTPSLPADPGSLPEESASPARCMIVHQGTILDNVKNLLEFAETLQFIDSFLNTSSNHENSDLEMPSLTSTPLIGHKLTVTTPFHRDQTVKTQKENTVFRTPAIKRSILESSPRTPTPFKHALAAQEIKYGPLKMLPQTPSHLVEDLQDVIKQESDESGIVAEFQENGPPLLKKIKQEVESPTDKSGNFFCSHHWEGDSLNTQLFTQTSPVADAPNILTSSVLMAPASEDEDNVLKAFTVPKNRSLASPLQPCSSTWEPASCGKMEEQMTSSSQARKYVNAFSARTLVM
Hepatocyte nuclear factor 4-alpha (Homo sapiens), sequence (P41235 whole entry, looked up, the tested form may be a part): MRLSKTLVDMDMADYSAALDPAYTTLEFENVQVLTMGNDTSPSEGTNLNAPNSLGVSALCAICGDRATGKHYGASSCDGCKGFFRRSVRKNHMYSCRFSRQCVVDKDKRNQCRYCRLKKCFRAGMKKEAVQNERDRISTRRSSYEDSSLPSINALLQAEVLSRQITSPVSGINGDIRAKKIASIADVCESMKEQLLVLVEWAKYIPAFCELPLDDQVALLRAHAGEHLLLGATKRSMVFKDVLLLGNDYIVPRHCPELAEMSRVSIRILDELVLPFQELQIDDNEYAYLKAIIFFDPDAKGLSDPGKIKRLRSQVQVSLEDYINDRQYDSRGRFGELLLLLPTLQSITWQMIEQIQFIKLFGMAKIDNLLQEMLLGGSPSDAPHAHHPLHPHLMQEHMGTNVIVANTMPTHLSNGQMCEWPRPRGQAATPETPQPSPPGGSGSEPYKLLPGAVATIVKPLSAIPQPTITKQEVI

CC(C)(CO)C(O)C(=O)NCCCO (centres undefined)
not listed: [13] | [14] | [15] | [16] | [17] | [18] | [19] | [20]
inactive: all other assays above

C=C(C)C1CC=C(C)C(OC(C)=O)C1 (centres undefined)
inactive: [1] | [13] | [4] | [14] | [7] | [8] | [15] | [9] | [11] | [12] | [16]

CCCCC1C(=O)N(c2ccccc2)N(c2ccccc2)C1=O
active: [11] 6.46 µM | [18] 10.2 µM
not listed: [3] | [5] | [20]
inactive: all other assays above

CC(CCC(=O)O)(c1ccc(O)cc1)c1ccc(O)cc1
not listed: [2] | [3]
inactive: all other assays above

CCCC(C)C(=O)OCC (centres undefined)
not listed: [2] | [3] | [4] | [6] | [8] | [14] | [15] | [20]
inactive: all other assays above

CC1C(C)(C)C2=C(C(=O)CCC2)C1(C)C (centres undefined)
not listed: [2] | [4] | [5] | [14] | [17] | [18] | [19]
inactive: all other assays above

Fc1ccc(Br)cc1
not listed: [2] | [3] | [4] | [5] | [8] | [15]
inactive: all other assays above

Cc1c(O)cccc1O
not listed: [3] | [5] | [13] | [14] | [16]
inactive: all other assays above

C=Cc1ccc(OC(C)=O)cc1
active: [11] 6.87 µM | [12] 55.4 µM
not listed: [2] | [3] | [10] | [17] | [18] | [19] | [20]
inactive: all other assays above

CCC(=O)C1CC(C(C)C)CC=C1C (centres undefined)
inactive: [1] | [13] | [3] | [5] | [7] | [8] | [15] | [12]
active: [11] 40.1 µM
